Source: PubChem BioAssay (Tox21)
Inconclusive results are not listed. A number with no mark means an inactive call. Calls of active or inactive are those of the source. Calls follow the shape of the full dose curve.

Assay: qHTS assay to identify small molecule agonists of the progesterone receptor (PR) signaling pathway - cell viability counter screen (AID 1346799); also: nearly all actives have a fitted effect of over 45% in size
Conditions: PR-UAS-bla HEK293T viability, CellTiter-Glo luminescence, 16 h; series mostly up to 92.4 µM; activity change, negative = cytotoxicity: at the top concentration
Text: National Center for Advancing Translational Sciences [NCATS]
NIH Chemical Genomics Center [NCGC]
U.S. Environmental Protection Agency [EPA]
National Institutes of Environmental Health Sciences [NIEHS]
National Toxicology Program [NTP]
U.S. Food and Drug Administration [FDA]
Progesterone receptor (PR), a nuclear hormone receptor, plays an important role in development, metabolic homeostasis and reproduction. It is activated by the steroid hormone progesterone. Endocrine disrupting chemicals (EDCs) and their interactions with steroid hormone receptors like PR causes disruption of normal endocrine function. To identify the compounds that stimulate PR signaling, a PR-UAS-bla GripTite cell line i.e. PR-UAS-bla HEK293T (Invitrogen, Carlsbad, CA, USA) containing a beta-lactamase reporter gene under the control of an UAS response element was used to screen Tox21 10K compound library. The cytotoxicity of the Tox21 compound library against the PR-bla cell line was tested in parallel by measuring the cell viability using CellTiter-Glo assay in the same wells.
Tox21 Assay Protocol Summary:
PR-UAS-bla HEK293T cells were dispensed at 3,000 cells/5 uL of assay medium containing 2% charcoal stripped FBS per well into black wall/clear-bottom 1536-well plates using a Multidrop Combi (ThermoFisher Scientific, Waltham, MA) dispenser. After the assay plates were incubated at a 37C and 5% CO2 for 6 hr, 23 nL of compounds dissolved in DMSO, positive controls or DMSO only was transferred to the assay plate by a Pintool station (Kalypsys, San Diego, CA). The plates were incubated at 37C and 5% CO2 for 16 hr. Then 1 uL of LiveBLAzer B/G FRET substrate was added using a Flying Reagent Dispenser (FRD, Aurora Discovery, San Diego, CA), the plates were incubated at room temperature for 2 hours, and fluorescence intensity was measured by an Envision plate reader (PerkinElmer, Shelton, CT). For cell viability readout that measures cytotoxicity, 4 uL/well of CellTiter-Glo reagent was added into the assay plates using a FRD. After 30 min incubation at room temperature, the luminescence intensity in the plates was measured using a ViewLux (PerkinElmer) plate reader.
% is scaled to controls: 0 for no effect and ±100 for the full control effect.

Structure (SMILES)	activity change, negative = cytotoxicity	Potency
COC(=O)NN	-2.81%	
c1ccc(CC2=NCCN2)cc1	1.08% [at 42.5 µM]	
O=C(c1ccccc1)C1CCCCC1	-5.57%	
CCCCCCOC(=O)CCCCC(=O)OCCCCCC	-13.1%	
CCCCCCCCCCCC	-14.3%	
CC(C)NC(=O)NC(C)C	2.67%	
CN1CC(=O)NC1=N	-25.9% [at 42.5 µM]	
COC(=O)c1c(Cl)c(Cl)c(C(=O)OC)c(Cl)c1Cl	6.56%	
COc1cc(C(=O)N2CCCCCCC2)cc(OC)c1OC	0.0213% [at 42.5 µM]	
CC(C[N+](C)(C)C)OC(N)=O (stereo not given)	-6.06% [at 42.5 µM]	
Cc1cnc(NS(=O)(=O)c2ccc(N)cc2)nc1	0% [at 42.5 µM]	
O=[N+]([O-])c1ccc(F)cc1F	-5.75%	
C=C(C)CS(=O)(=O)O	-5%	
O=C1OC(=O)C2CCCCC12 (stereo not given)	3.46%	
COCCCOCCCOC	0.156%	
CC(=O)CC(C)C	12.9%	
Cc1cc(O)cc2c1O[C@](C)(CCC[C@H](C)CCC[C@H](C)CCCC(C)C)CC2	0.438% [at 42.5 µM]	
CCc1nccnc1CC	-10.8% [at 19 µM]	
Cc1[nH]c(=O)c(C#N)cc1-c1ccc2nccn2c1	3.52% [at 42.5 µM]	
Cc1ccc(Cl)cc1Cl	0.984%	

Structure (SMILES)	activity change, negative = cytotoxicity	Potency
CC1(C)C(O)C(C)(C)C1O (stereo not given)	11.8%	
OC(CCN1CCCCC1)(c1ccccc1)C1CC2C=CC1C2 (stereo not given)	-7% [at 42.5 µM]	
CCOC(=O)[C@H](CCc1ccccc1)N[C@@H](C)C(=O)N1[C@H](C(=O)O)C[C@@H]2CCC[C@@H]21	-15% [at 42.5 µM]	
CCCCCOC(=O)CCCCC	4.56%	
CN1N=C(C(N)=O)CCC1=O	-3.65% [at 42.5 µM]	
C1CN(CCOCCN2CCOCC2)CCO1	-3.13%	
C=CCOCC(CC)(CO)COCC=C	-4.47%	
COc1ccc2c(c1)c(CC(=O)OCC(=O)O)c(C)n2C(=O)c1ccc(Cl)cc1	-7.31% [at 42.5 µM]	
Cc1cccn2c(=O)c(-c3nnn[nH]3)cnc12	11.1% [at 19 µM]	
O=C(O)COc1nn(Cc2ccccc2)c2ccccc12	-17% [at 42.5 µM]	
CC(C)(O)C#CC(C)(C)O	-0.606%	
Cc1ccc(C#N)cc1	4.93%	
C[N+](C)(C)CCCCCC[N+](C)(C)C		inactive
NCCCNCCSP(=O)(O)O	17.5% [at 8.39 µM]	
CCO/C([O-])=N/c1c[n+](N2CCOCC2)no1	0.242% [at 42.5 µM]	
N#Cc1ccc(C2CCCc3cncn32)cc1 (stereo not given)	-11.1% [at 42.5 µM]	
COC(=O)c1cc(C(=O)OC)cc(S(=O)(=O)O)c1	17%	
CCO[Si](CCC1CCC2OC2C1)(OCC)OCC (stereo not given)	1.04%	
CC(C)NCCCC1(C(N)=O)c2ccccc2-c2ccccc21	0.398% [at 42.5 µM]	
Brc1c(NC2=NCCN2)ccc2nccnc12	2.12% [at 42.5 µM]	
